# Results reported in PMC12136788.
# Changes are numbered by the printed parent chain. The full ranking holds about 24,000 sequences; the median of “enrichment r” is about 0.99, and the highest 2% start at about 3.7. The sample as a whole holds a higher share of the highest values than the screen did.
# T1: UNK ZnF1-3 (human, UniProt Q9C0B0 31-174)
# T1 sequence: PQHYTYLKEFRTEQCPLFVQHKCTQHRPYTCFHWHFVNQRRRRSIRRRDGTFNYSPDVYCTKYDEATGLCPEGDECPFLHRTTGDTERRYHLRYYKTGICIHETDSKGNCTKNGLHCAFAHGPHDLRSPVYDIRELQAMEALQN
# B1: 132634964_132635084_86_5pUTR_ENSMUSG00000030750_ENSMUST00000033006|mouse|control|control (ssRNA)
# RNA: GGGAGUUCUACAGUCCGACGAUCCCCGCCUCCAGGGCGGAGAGAUCGCCAGACUGGAGCUCCUACUGGUGGGCUACGCGCAUUCUCCCGCUCACCAGCGGAGUACUUCCGUUUUCCCCGCCCGCUCUGUUGCUAUGGCGCCUUCAACAGAGGAUUGAGCAUCA
# B2: chr2:24222969:24222970:+_ENSG00000173960_ENST00000309033|hu_mus|FALSE|FALSE (ssRNA)
# RNA: GGGAGUUCUACAGUCCGACGAUCAUUAAUGACACAGCUAUUUAAUGUCAUAUUGGCUAACUAAUAUUUGAAAAAUAGGUAUUUUUUUCUGAAUAGCCUGUUGAGAAAAAUGCACUGACCCUGGCUUAGAGCCAUGUCACUCUCCAACAGAGGAUUGAGCAUCA
# B3: chr16:94664741:94664742:+_ENSMUSG00000040785_ENSMUST00000117648|mus_hu|mus_mus_mus_hu_False|48_78 (ssRNA)
# RNA: GGGAGUUCUACAGUCCGACGAUCUGGUACUGAUCUUGGUAGCUGAUAUUCAGGAGAAAUGUUGGCCAAGGGUGUAUAUAUGCUGGUGAACUGCGACAAACCUGGUAACACGUUUAUGUAUGCUGGCGGUGUCUGGGUGAUAUCCAACAGAGGAUUGAGCAUCA
# B4: 203421096_203421216_3307_3pUTR_ENSG00000204217_ENST00000374580|human|control|control (ssRNA)
# RNA: GGGAGUUCUACAGUCCGACGAUCAGAUCCAGAGAAUUAGGCCUCUGUGCUCUUCUGGGCUUUGAUGGCCCAGGAUCUGCUGCUGUGCUUGGAACACCCUGUGCAAGAACAUCUUGUUCUGAACAUGGAUUGCUGUUGUUGUUACAACAGAGGAUUGAGCAUCA
# B5: chr11:87793471:87793472:-_ENSMUSG00000020483_ENSMUST00000020775|mus_mus|mus_mus_mus_hu_False|1_98 (ssRNA)
# RNA: GGGAGUUCUACAGUCCGACGAUCUGGACUUGAAAAUAAAAAAAAUAGCUGGAUCCCCCACCCCCCCACAUUGUCAACCCUACACGAGAGUUUUGAAGGCGACUCAUGAAAAUCAGCAGCUCAAACGGCAAUGACCACCCACCCCAACAGAGGAUUGAGCAUCA
# B6: chr4:57314706:57314707:+_ENSG00000128050_ENST00000264221|hu_mus|hu_hu_hu_mus_True|1_18 (ssRNA)
# RNA: GGGAGUUCUACAGUCCGACGAUCCAGAAUUUCAAAAAUAGCUUGUGUGGCAUGACUCAUGAUGUCCACUUCAGUCUGCCCUAUAACAAGGCCAGCAAAACAGAAUUUUGCAGCAAUCAGCUGUUCCUCAGACCACUGUGGGUCCAACAGAGGAUUGAGCAUCA
# B7: chr11:87793471:87793472:-_ENSMUSG00000020483_ENSMUST00000020775|mus_mus|mus_mus_mus_hu_False|98_98 (ssRNA)
# RNA: B5 RNA with A140C, C141A
# B8: chr11:87793471:87793472:-_ENSMUSG00000020483_ENSMUST00000020775|mus_mus|mus_mus_mus_hu_False|88_98 (ssRNA)
# RNA: B5 RNA with G50A, C54U, C55U, A140C, C141A
# B9: chr11:87793471:87793472:-_ENSMUSG00000020483_ENSMUST00000020775|mus_mus|mus_mus_mus_hu_False|38_88 (ssRNA)
# RNA: GGGAGUUCUACAGUCCGACGAUCUGGACUUGAAAAUAAAAGAAUAAGCUAGAUUUCCCACCCCCCCACAUUGUCAACCCUACACGAGAGUUUUGAAUGAUUCAUAAGAAAAUCAGCAGCUCAAACGGCAAUGACCACCCCACCCAACAGAGGAUUGAGCAUCA
# B10: chr11:87793471:87793472:-_ENSMUSG00000020483_ENSMUST00000020775|mus_mus|mus_mus_mus_hu_False|58_98 (ssRNA)
# RNA: B5 RNA with C82U, A83G, A140C, C141A
# B11: chr11:87793471:87793472:-_ENSMUSG00000020483_ENSMUST00000020775|mus_mus|mus_mus_mus_hu_False|38_98 (ssRNA)
# RNA: B9 RNA with G41A, U44A, A45U, A50G, U54C, U55C
# B12: chr11:87793471:87793472:-_ENSMUSG00000020483_ENSMUST00000020775|mus_mus|mus_mus_mus_hu_False|1_108 (ssRNA)
# RNA: GGGAGUUCUACAGUCCGACGAUCUGGGGGCUGGGGAAAAAGAAUAAGCUGGAUCCCCCACCCCCCCACAUUGUCAACCCUACACGAGAGUUUUGAAGGCGACUCAUGAAAAUCAGCAGCUCAAACGGCAAUGACCACCCACCCCAACAGAGGAUUGAGCAUCA
# B13: chrX:16864032:16864033:-_ENSG00000102054_ENST00000404022|hu_hu|FALSE|FALSE (ssRNA)
# RNA: GGGAGUUCUACAGUCCGACGAUCCAUGAUGUUAUCCUCAGACACUGAGCAAAUGACCCAAGGCUCAUUGGGGUUCCAGCUAAAAUCUGAAAUCUUAGCAGUGUGUCCUCCAUGAAUAAACAGGAGUUCUGGAGGCCCAUCUUCCAACAGAGGAUUGAGCAUCA
# B14: chr11:87793471:87793472:-_ENSMUSG00000020483_ENSMUST00000020775|mus_mus|mus_mus_mus_hu_False|68_98 (ssRNA)
# RNA: B5 RNA with U70G, A140C, C141A
# B15: chr4:57314706:57314707:+_ENSG00000128050_ENST00000264221|hu_mus|hu_hu_hu_mus_True|18_58 (ssRNA)
# RNA: B6 RNA with C78G, C86G, G141A
# B16: chr14:103803487:103803488:+_ENSG00000100664_ENST00000558506|hu_hu|FALSE|FALSE (ssRNA)
# RNA: GGGAGUUCUACAGUCCGACGAUCGAGUUUAUGAUGUGUGUCAAGCAUGCCUCGAUAGCCACAGGCUUUACAAGAAUUACCUAUUGUUUGCUUCUUUGGAUUGACAUGCAAAUCUGUUUCAGGAUUCUCACAUUCAGGACAGAGCAACAGAGGAUUGAGCAUCA
# B17: chr11:68315578:68315579:+_ENSG00000110075_ENST00000393800|perfect_dup|motif|central (ssRNA)
# RNA: GGGAGUUCUACAGUCCGACGAUCUGGAGGUUCGAUACACGUCAGGAGCCUGAGCAACAAAUCCAUGAUAGCAGAAGUUCCGGUGUGCUUUAUAAUAAGGUCUACAAAAUCAUGCUUCUUCUUUAAGAAAUCCACAAUCUGUUCCAACAGAGGAUUGAGCAUCA
# B18: chr2:216981417:216981418:+_ENSG00000079246_ENST00000392132|hu_hu|hu_hu_hu_mus_True|28_68 (ssRNA)
# RNA: GGGAGUUCUACAGUCCGACGAUCCUGAUACUGGUCCUUGCCAGCAAGGGCAUUAUCAGUGCCAUCUGUACCAAACAGGACUAACGCAAUCUCAUCUUUGCUCUCCGCAAACACCUGUCGUUGGACAAACAUAGUCAUCACUUUCAACAGAGGAUUGAGCAUCA
# B19: chr1:112309342:112309343:+_ENSG00000064703_ENST00000369702|hu_hu|FALSE|FALSE (ssRNA)
# RNA: GGGAGUUCUACAGUCCGACGAUCUCUCCAGUACUCCUCAUAAUCCUGAUAGGUAUCAGAAAAACUCAGACGUAUUUCCCUAUGACAGUCAUACCAAUCAUCUUCCUGGGCUUCAGUCUGCAAUCUGAAGGAAGACCGCCUGGGCAACAGAGGAUUGAGCAUCA
# B20: chr2:158287933:158287934:+_ENSMUSG00000027652_ENSMUST00000141497|mus_hu|FALSE|FALSE (ssRNA)
# RNA: GGGAGUUCUACAGUCCGACGAUCAAGAGGUUGUUCCAGCAUUGCCAGGAUGACACUGUUAUCCAAGACAAAGUACCGGAAACUAUGCUUGUUUAUGGUUGGCAGCCUGGAGUAUUUAAUCAAAGUGGUCUCAUUCACAAGACUCAACAGAGGAUUGAGCAUCA
# B21: chr3:179287964:179287965:+_ENSG00000136518_ENST00000429709|hu_hu|hu_hu_hu_mus_True|28_28 (ssRNA)
# RNA: GGGAGUUCUACAGUCCGACGAUCCUUGAGUGGUGAGAUGGCCUCCAUGUUCUCCCUGGGCACGCGGAGGGCAUUGGUGUCUAUGUAGUAGGUGGGCCCGCCCUGCUUGCCUUUAUCACCAUCAAUCUCCAUCAUUGUACUUCCCAACAGAGGAUUGAGCAUCA
# B22: chr4:131761308:131761309:-_ENSMUSG00000040025_ENSMUST00000102570|mus_mus|FALSE|FALSE (ssRNA)
# RNA: GGGAGUUCUACAGUCCGACGAUCGCUGACUGUCCAUCAAUCAUGGCUCCACCUAAGGAGCUGGGUGCAUAAGCGUAAUUGCUACUAUAUCCAGAGCUUUGAGUAGACUGUCCCUGAGAACUGUUAUUUCCCCAUGCUGAGAAGCAACAGAGGAUUGAGCAUCA
# Target: T1, UNK ZnF1-3
# Test: nsRBNS (natural sequence RNA bind-n-seq); RBNS binding buffer (assumed for nsRBNS): 25 mM Tris pH 7.5, 150 mM KCl, 3 mM MgCl2, 0.01% Triton X-100, 500 ug/ml BSA, 20 U/ml SUPERase-In, 4 C; UNK is unkempt and MSI1 is Musashi-1; names of the RNAs are library labels; protein concentration not given here; high values mean tight binding
row,Binder,binding signal [enrichment R]
1,B1,0.567
2,B2,0.836
3,B3,1.01
4,B4,0.924
5,B5,3.94
6,B6,0.937
7,B7,4.07
8,B8,3.58
9,B9,1.97
10,B10,3.93
11,B11,4.29
12,B12,1.72
13,B13,1.18
14,B14,3.54
15,B15,0.97
16,B16,1.32
17,B17,1.87
18,B18,0.739
19,B19,0.941
20,B20,0.695
21,B21,0.667
22,B22,1.1
